Assay outcomes as filed in PubChem BioAssay.
NS1 inh = qHTS Assay for Inhibitors of Influenza NS1 Protein Function; Potency, µM (titrated, usually from 46.1 µM), for inactives: at the top dose activity, positive = more growth; hit rate 0.4% among 270,000; AID 2326, 2010; calls by dose curve; note: potency is the fitted concentration of half-maximal effect; actives are rising curves; nearly all actives have a fitted effect of over 50% in size
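Read-out: OD600 growth recovery of NS1-expressing budding yeast. Cells grown overnight at 30C in -URA glucose medium, washed, resuspended and diluted 1:100 in 2% galactose assay medium, pH 6.0. Same strain lacking NS1 served as positive control.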
Shiga inhibitor = A qHTS for Small Molecule Inhibitors of Shiga Toxin. hit rate 9.2% among 290,000. inhibition, % at 38.7 µM. Vero cells, Shiga toxin protein synthesis inhibition reporter; in the data active = inhibition mostly above about 28%, no sharp cut-off; inactive = mostly below about 43%; note: 0% is about no effect
CHX counter = Cycloheximide Counterscreen for Small Molecule Inhibitors of Shiga Toxin. cell reporter, cycloheximide protein synthesis inhibition counterscreen. hit rate 12% among 300,000. max response, %; in the data active = max response mostly above about 13%, no sharp cut-off; inactive = mostly below about 14%; note: read at 38.3 µM for the half of the compounds with a filed dose; 0% is about no effect
Sm TGR inh = qHTS Assay for the Inhibitors of Schistosoma Mansoni Peroxiredoxins. Schistosoma mansoni thioredoxin glutathione reductase (TGR), Q962Y6. purified TGR, DTNB reduction, TNB absorbance 405 nm. Potency, µM (series often up to 114 µM), without a hit: at the highest dose activity change, negative = inhibition, most hits filed as inhibitors. hit rate 3% among 360,000. AID 485364, 2010; note: potency is the fitted concentration of half-maximal effect; % is set by controls: 0 for no effect and ±100 for the full control effect; nearly all actives have a fitted effect of over 60% in size
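First, TGR (20 nM dispensed) and NADPH were mixed with compound. Second, a 15 min room-temperature incubation followed. Third, further NADPH and then DTNB were added to start the reaction. Finally, TNB absorbance was monitored kinetically.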
Pf growth 48h = Primary qHTS for delayed death inhibitors of the malarial parasite plastid, 48 hour incubation; hit rate 5.9% among 310,000; Potency, µM (series often up to 28.7 µM), for inactives: at the highest dose activity change, negative = inhibition, most hits filed as inhibitors; P. falciparum luciferase growth in erythrocytes, 48 h; AID 504832, 2011; note: potency is the fitted concentration of half-maximal effect; % is set by controls: 0 for no effect and ±100 for the full control effect
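First compound was added to culture medium, then infected red cells at 0.1% parasitemia and 2% hematocrit (final). After incubation at 37 C under 5% CO2, luciferase detection reagent was dispensed and light output recorded.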
Pf growth 96h = Primary qHTS for delayed death inhibitors of the malarial parasite plastid, 96 hour incubation | P. falciparum luciferase reporter growth, 96 h | Potency, µM (highest dose often 28.7 µM), for inactives: at the highest dose activity change, negative = inhibition, most hits filed as inhibitors | hit rate 6.9% among 320,000; note: potency is the fitted concentration of half-maximal effect; % is set by controls: 0 for no effect and ±100 for the full control effect
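P. falciparum expressing integrated firefly luciferase, in erythrocytes at 2% hematocrit, 0.05% parasitemia, incubated with compounds 96 h at 37 C, 5% CO2. Growth inhibition read as loss of luminescence; two-generation exposure targets delayed-death apicoplast inhibitors.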
* = called active by the depositor; i = inactive; u = inconclusive; x = no result shown; ! = not active in a repeat; [ ] = another dose, or the depositor's remark. Rows were chosen to be rich in hits. Some 21% of all compounds tested hit in one or more screens of this group. Unless noted, calls come from the whole dose curve; as a rule, active = well fitted curve in the direction sought with a large enough effect; inconclusive = small, poorly fitted or top-dose-only effect, or another doubt; inactive = no such curve, though single readings can be large; an effect the other way counts as inactive or inconclusive.

SMILES	NS1 inh	Shiga inhibitor	CHX counter	Sm TGR inh	Pf growth 48h	Pf growth 96h
CC1CN(C(=O)c2cccc(C(=O)N3CC(C)OC(C)C3)c2)CC(C)O1 (stereo not drawn)	-3.4%	-13.0	-2.9	7.4%	12.7%	14.7µM*
COc1ccc(N(CC(=O)Nc2cccc(N(C)S(C)(=O)=O)c2)S(=O)(=O)c2ccccc2)cc1Cl	u	0.7	1.2	5.5%	u	0.0%
CCOc1ccc(-n2c(SCC(=O)N3CCOCC3)nc3c([nH]c4ccccc43)c2=O)cc1	x	x	x	-3.5%	x	x
Cc1ccc(C)c(N2N=C(C(=O)Nc3cccc(S(=O)(=O)N4CCCCC4)c3)CCC2=O)c1	x	x	x	-3.7%	4.65µM*	4.65µM*
CC(C)[C@@H](COc1ccccc1)N1CCN(Cc2ccccc2)CCC1=O	-8.8%	-1.3	3.0	-27.7%	u	6.57µM*
Cc1cccc(N(C(=O)c2snc(C(N)=O)c2N)C(C(=O)NC2CCCC2)c2ccco2)c1 (stereo not drawn)	14.0%	18.9	4.0	-29.2%	u	-10.4%
COc1ccc(S(=O)(=O)N(C(C)=O)c2ccc(OC(C)=O)c3ccccc23)cc1[N+](=O)[O-]	10.8%	8.8	0.8	-13.0%	6.57µM*	-2.5%
COc1ccc(-c2nsc(NC(=O)c3cccc(OC)c3)n2)cc1	x	x	x	4.4%	x	x
CCCCCC(=O)N1CCN(CCN=CC2=C(O)CC(c3ccc(OC)c(OC)c3)CC2=O)CC1 (stereo not drawn)	-12.1%	-1.5	-0.9	u	8.7%	x
COc1ccc(NC(=O)CN2CCCC2c2cccs2)cc1S(=O)(=O)N1CCCCC1 (stereo not drawn)	x	x	x	-15.6%	u	u
CSc1nc2c(c(=O)[nH]c(=O)n2C)n1Cc1ccccc1Cl	-3.5%	-8.5	4.3	-16.2%	-12.8%	5.22µM*
CCCCn1c(=O)[nH]c(=O)c2c1nc(-c1ccc(C(F)(F)F)cc1)n2C	5.1%	-5.4	-4.7	14.8%	-5.7%	11.6%
O=C(COC(=O)CCCOc1ccccc1)NC1CCS(=O)(=O)C1 (stereo not drawn)	x	x	x	-9.8%	13.7%	15.5%
Fc1ccc(Nc2ncnc3ccccc23)cc1	-45.4%	x	22.2*	1.3%	23.9%	8.9%
COCCCNC(=O)c1cc(Sc2ccc(F)cc2)nc2ccccc12	-13.4%	-10.5	-2.5	-9.7%	10.7%	u
CCOC(=O)c1oc2ccccc2c1N	-16.3%	66.9*	27.4*	-2.1%	18.5%	0.2%[5.75 µM]
O=C(Nc1cccnc1)c1cc(S(=O)(=O)N2CCCCC2)c(Cl)cc1Cl	6.8%	-13.7	-2.6	4.6%	18.0%	10.4%
CC(C)CC1c2[nH]c3ccccc3c2CCN1CCCn1cccn1 (stereo not drawn)	-9.3%	-6.9	-2.3	-22.2%	u	13.1µM*
CNC(=O)CSc1nnc(-c2ccco2)n1-c1ccccc1OC	0.5%	-6.3	-1.2	79.4µM*	15.8%	u
O=C(Nc1ccnn1C1CCN(C(=O)c2cc(Cl)ccc2F)CC1)C1CCOC1 (stereo not drawn)	-3.7%	11.4	7.7	5.3%	-8.1%	u
NC(=O)c1ccc(NC(=O)c2ccc(COc3ccc(F)cc3)o2)cc1	x	x	x	-0.7%	5.4%	36.0%
CCSc1ncc(Cl)c(C(=O)Nc2ccccc2)n1	5.6%	-8.9	4.6	-10.3%	3.2%	8.28µM*
COCCn1c(SCC(=O)N2CCc3ccccc3C2)nc2cc(Cl)ccc2c1=O	14.7%	-3.3	-5.0	-2.7%	u	9.28µM*
CC(=O)N[C@@H](Cc1ccc(O)cc1)CN1C(N)=NC[C@@H]1CC(C)C	-5.0%	-2.5	-0.7	-10.5%	15.1%	20.6%
Cc1cc(C)n2[nH]c(=O)c(N=Nc3ccccc3)c2n1	-19.5%	55.8	10.4	-4.1%	-17.8%	x
SMILES	NS1 inh	Shiga inhibitor	CHX counter	Sm TGR inh	Pf growth 48h	Pf growth 96h
C(=N\NC1=NCCCCC1)/c1c[nH]c2ccccc12	-1.9%	32.3	20.9*	2.4%	156.8%	-28.8%
O=C1NC[C@@H](Cc2cccc3ccccc23)N(CC2(c3ccccc3)CC2)C1=O	-9.0%	-8.7	-6.3	-4.1%	11.7µM*	13.1µM*
Cc1sc2ncn(CC(=O)NCCCC(=O)N3CCCCC3)c(=O)c2c1C	16.3%	-3.2	-6.5	0.3%	10.3%	28.7%
CC1CCCN(c2ccc(C(=O)Nc3ccc4c(c3)OCO4)cc2[N+](=O)[O-])C1 (stereo not drawn)	28.2%	-40.5	17.0*	8.2%	u	u
CCN(CC)C(=O)CC(c1ccc(F)cc1)c1ccco1 (stereo not drawn)	20.2%	-9.6	-1.4	28.2µM*	u	-24.3%
N#CC1=C(N)SC(N)=C(C#N)C1c1ccoc1	21.0%	-0.8	-0.4	5.01µM*	11.9%	3.4%
COc1ccc2[nH]c(C(=O)Nc3ccc4c(c3)OCO4)cc2c1	6.4%	99.5*	53.2*	4.6%	86.8%	37.6%
COC(=O)C1C(c2ccc(OC)c(OC)c2)NC(c2ccc(OC)c(OC)c2)C(C(=O)OC)S1(=O)=O (stereo not drawn)	13.8%	7.7	5.2	20µM*	-20.0%	u
CC1CCN(S(=O)(=O)c2ccc3c(c2)oc(=O)n3CC(=O)O)CC1	x	x	x	2.4%	x	x
COC(=O)/C(=N/Nc1ccccc1)N1CCCc2ccccc21	-4.7%	-2.8	6.2	8.7%	-10.9%	10.4µM*
Cc1cc(C)n2c(SCc3ccc(Br)cc3)nnc2n1	-39.1%	34.7	11.2*	8.4%	-3.6%	-21.3%
O=C1CCN(S(=O)(=O)c2ccc(Br)cc2)CCN1	x	1.7	-3.3	-4.6%	51.4%	u
COC(=O)Cc1c(C)c2ccc(OCC(=O)c3ccc(OC)c(OC)c3)cc2oc1=O	-0.2%	23.5	-0.7	11.9%	u	-12.8%
COC(=O)/C(=N/Nc1cccc(C)c1)N1CCCc2ccccc21	-23.5%	42.9	18.9*	1.2%	-57.0%	0.0%
CCC(=O)NC(=S)Nc1ccc(OC)cc1OC	0.4%	22.4	12.2	-33.6%	-1.8%	-31.1%
O=C(NCc1ccc(F)cc1)C(=O)Nc1nc(C23CC4CC(CC(C4)C2)C3)cs1	-17.4%	-3.3	4.7	84.2%	11.7µM*	-29.2%
O=C(Nc1ccc2c(c1)OCO2)Oc1ccccc1	-12.3%	75.6*	38.5*	-23.8%	100.4%	-22.8%
Clc1cccc(N2CCNCC2)c1	10.7%	x	x	-28.7%	u	13.5µM*!
Cc1ccc(S(=O)(=O)/N=C(/NC(=S)Nc2ccccc2)c2ccccc2)cc1	-1.3%	73.2*	29.9*	0.0%	x	416.9%
CCc1ccc(-c2nc(CS(=O)CC(=O)NC3CCCCCC3)c(C)o2)cc1 (stereo not drawn)	u	14.8	14.4*	7.94µM*	20.7%	8.28µM*
